Measured values taken from the supplement of paper PMC7726561.
The full ranking holds about 1,400 sequences; the median of “thermal melting temperature (Tm) of peptide-HLA complex” is about 60, and the lowest 2% start at about 45. Only a selection was taken, and the lowest values are over-represented in it overall.

B1: unnamed (peptide)
chain: SPNLRLLDL
B2: unnamed (peptide)
chain: LPSPSPRISL
B3: unnamed (peptide)
chain: GSISRIYL
B4: unnamed (peptide)
chain: NVRPPNTAL
B5: unnamed (peptide)
chain: APYSRPKQL
B6: unnamed (peptide)
chain: APRGTGIVSA
B7: unnamed (peptide)
chain: IPRGADNLVAI
B8: unnamed (peptide)
chain: VPRPPSLLATL
B9: unnamed (peptide)
chain: FPQHTIASL
B10: unnamed (peptide)
chain: GPRNVLLFL
B11: unnamed (peptide)
chain: TPQQGAQTSL
B12: unnamed (peptide)
chain: TPQGFRSTL
B13: unnamed (peptide)
chain: YLRDTLLAL
B14: unnamed (peptide)
chain: VPEVTKPSL
B15: unnamed (peptide)
chain: SPRPALPALL
B16: unnamed (peptide)
chain: APILRARLLPL
B17: unnamed (peptide)
chain: YPKRPLLGL
B18: unnamed (peptide)
chain: YIDEGRLVL
B19: unnamed (peptide)
chain: GPRSSLRVL
B20: unnamed (peptide)
chain: FPRSVVEFL
B21: unnamed (peptide)
chain: LPAPKGPAL
B22: unnamed (peptide)
chain: LPTSPGPAL
B23: unnamed (peptide)
chain: KPNHTLVLL
B24: unnamed (peptide)
chain: RPADSMLNVL
B25: unnamed (peptide)
chain: RPAPLVQQL
B26: unnamed (peptide)
chain: APREHPFVL
B27: unnamed (peptide)
chain: LPRTIFPTSTI
B28: unnamed (peptide)
chain: LPHSATVTL
B29: unnamed (peptide)
chain: DPMKARVVL
B30: unnamed (peptide)
chain: IPKLPAVSF
B31: unnamed (peptide)
chain: QPRSPGPDYSL
B32: unnamed (peptide)
chain: RPKALTQVL
B33: unnamed (peptide)
chain: SPLVSRLTL
B34: unnamed (peptide)
chain: SPLVSRLTLY
B35: unnamed (peptide)
chain: RPQLKGVVL
B36: unnamed (peptide)
chain: SPLPSPSAM
B37: unnamed (peptide)
chain: HPISNNNSL
B38: unnamed (peptide)
chain: NPMVTGTSV
B39: unnamed (peptide)
chain: LPHEVDKSEL
B40: unnamed (peptide)
chain: SPVLRNFTF
B41: unnamed (peptide)
chain: IPRPEVQAL
B42: unnamed (peptide)
chain: VPQVKASAL
B43: unnamed (peptide)
chain: LPGLRDLVL
B44: unnamed (peptide)
chain: MPKVKTIEL
B45: unnamed (peptide)
chain: APRSVAVSSI
B46: unnamed (peptide)
chain: SPHPGLLL
B47: unnamed (peptide)
chain: KPHIGLTEL
B48: unnamed (peptide)
chain: LPRTPSYSI
B49: unnamed (peptide)
chain: HPISSEELLSL
B50: unnamed (peptide)
chain: MPKLRVLEL
B51: unnamed (peptide)
chain: YPNERFELL
B52: unnamed (peptide)
chain: APSDLRTIQTF
B53: unnamed (peptide)
chain: RPFFPLTATL
B54: unnamed (peptide)
chain: FIRNRTLQL
B55: unnamed (peptide)
chain: MPARWLTHL
B56: unnamed (peptide)
chain: QPVAGRPSL
B57: unnamed (peptide)
chain: QPNLKLLAM
B58: unnamed (peptide)
chain: SPRGAGYLF
B59: unnamed (peptide)
chain: RPVLWVGV

Biological target: HLA-B*07:02
Experiment: thermal melting temperature (Tm) of peptide-HLA complex; higher = more thermostable pHLA complex
Details: C1R-B*07:02
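Note: lysates heated 10 min at 37–73 °C, complexes pulled down with pan-HLA I antibody, peptide signal by DIA-MS relative to 37 °C, Tm where half the complex is unfolded.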

Q: How did the thermal melting temperature turn out when B1 was run?
A: 63.4 °C

Q: Which thermal melting temperature does the source give for B2 here?
A: 60.6 °C

Q: With B3 as the sequence, how does the thermal melting temperature read?
A: 41.4 °C

Q: Which thermal melting temperature does the source give for B4 here?
A: 56.8 °C

Q: For B5, which thermal melting temperature is on record?
A: 61.5 °C

Q: Which thermal melting temperature does the source give for B6 here?
A: 57.4 °C

Q: B7 was tested. Which thermal melting temperature did it give?
A: 61.8 °C

Q: How did the thermal melting temperature turn out when B8 was run?
A: 62.9 °C

Q: Which thermal melting temperature does the source give for B9 here?
A: 58.7 °C

Q: Which thermal melting temperature does the source give for B10 here?
A: 55.1 °C

Q: For B11, which thermal melting temperature is on record?
A: 40.5 °C

Q: For B12, which thermal melting temperature is on record?
A: 60 °C

Q: For B13, which thermal melting temperature is on record?
A: 53.6 °C

Q: For B14, which thermal melting temperature is on record?
A: 57.6 °C

Q: How did the thermal melting temperature turn out when B15 was run?
A: 60.2 °C

Q: With B16 as the sequence, how does the thermal melting temperature read?
A: 47.3 °C

Q: How did the thermal melting temperature turn out when B17 was run?
A: 61.3 °C

Q: Which thermal melting temperature does the source give for B18 here?
A: 51.6 °C

Q: For B19, which thermal melting temperature is on record?
A: 58.9 °C

Q: With B20 as the sequence, how does the thermal melting temperature read?
A: 62 °C

Q: Which thermal melting temperature does the source give for B21 here?
A: 57.9 °C

Q: Which thermal melting temperature does the source give for B22 here?
A: 40.6 °C

Q: How did the thermal melting temperature turn out when B23 was run?
A: 59.2 °C

Q: For B24, which thermal melting temperature is on record?
A: 62 °C

Q: How did the thermal melting temperature turn out when B25 was run?
A: 58.3 °C

Q: Which thermal melting temperature does the source give for B26 here?
A: 61 °C

Q: For B27, which thermal melting temperature is on record?
A: 62.8 °C

Q: Which thermal melting temperature does the source give for B28 here?
A: 60.7 °C

Q: B29 was tested. Which thermal melting temperature did it give?
A: 49.3 °C

Q: For B30, which thermal melting temperature is on record?
A: 63.1 °C

Q: For B31, which thermal melting temperature is on record?
A: 57.7 °C

Q: For B32, which thermal melting temperature is on record?
A: 61 °C

Q: For B33, which thermal melting temperature is on record?
A: 61.4 °C

Q: With B34 as the sequence, how does the thermal melting temperature read?
A: 41.1 °C

Q: Which thermal melting temperature does the source give for B35 here?
A: 61.1 °C

Q: For B36, which thermal melting temperature is on record?
A: 63.8 °C

Q: Which thermal melting temperature does the source give for B37 here?
A: 41.6 °C

Q: For B38, which thermal melting temperature is on record?
A: 56.3 °C

Q: With B39 as the sequence, how does the thermal melting temperature read?
A: 44.8 °C

Q: How did the thermal melting temperature turn out when B40 was run?
A: 41.7 °C

Q: Which thermal melting temperature does the source give for B41 here?
A: 54.1 °C

Q: Which thermal melting temperature does the source give for B42 here?
A: 59 °C

Q: Which thermal melting temperature does the source give for B43 here?
A: 61.7 °C

Q: B44 was tested. Which thermal melting temperature did it give?
A: 56.4 °C

Q: With B45 as the sequence, how does the thermal melting temperature read?
A: 59.4 °C

Q: For B46, which thermal melting temperature is on record?
A: 61 °C

Q: With B47 as the sequence, how does the thermal melting temperature read?
A: 60.7 °C

Q: Which thermal melting temperature does the source give for B48 here?
A: 62.1 °C

Q: Which thermal melting temperature does the source give for B49 here?
A: 58.6 °C

Q: Which thermal melting temperature does the source give for B50 here?
A: 57.1 °C

Q: Which thermal melting temperature does the source give for B51 here?
A: 63.1 °C

Q: How did the thermal melting temperature turn out when B52 was run?
A: 62.8 °C

Q: Which thermal melting temperature does the source give for B53 here?
A: 49.6 °C

Q: B54 was tested. Which thermal melting temperature did it give?
A: 61.5 °C

Q: With B55 as the sequence, how does the thermal melting temperature read?
A: 55 °C

Q: For B56, which thermal melting temperature is on record?
A: 55.8 °C

Q: For B57, which thermal melting temperature is on record?
A: 62.9 °C

Q: With B58 as the sequence, how does the thermal melting temperature read?
A: 63 °C

Q: How did the thermal melting temperature turn out when B59 was run?
A: 60.8 °C
